This is an account of results in PubChem BioAssay (Tox21).

The nature of assay [1]: qHTS RealTime-Glo MT Cell Viability Assay in HEK293 cells - 40 hour (AID 1224874). Further: nearly all actives have a fitted effect of over 50% in size. As to conditions: RealTime-Glo luminescence; max response: stronger effect = lower value. In short, it runs like this:
(§1)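 Nonlytic bioluminescent viability monitoring. HEK293 at 600 cells/well with reagent; 5 h settle; compound transfer by pintool; plates held at 37 C and read at set time points.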
A general note: Quantitative high-throughput screening tests each substance at several concentrations.

Assay [2] can be described thus: A CellTox Green Cytotoxicity Assay to monitor cytotoxicity in HEK293 cells - 24 hour (AID 1224875). Further: nearly all actives have a fitted effect of over 45% in size. In outline:
(§2)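 Cytotoxicity was tracked continuously in HEK293 cells by a DNA-binding dye excluded from viable cells. Compounds were transferred in DMSO 5 h after seeding; fluorescence was recorded at intervals up to 40 h.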

A short description of assay [3]: A CellTox Green Cytotoxicity Assay to monitor cytotoxicity in HepG2 cells - 16 hour (AID 1224876). Further: nearly all actives have a fitted effect of over 45% in size. In short, it runs like this:
(§3)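 Real-time, homogeneous cytotoxicity readout: dead-cell DNA staining by CellTox Green in HepG2 monolayers, fluorescence measured at timed intervals up to 40 h of continuous compound exposure.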

The nature of assay [4]: qHTS RealTime-Glo MT Cell Viability Assay in HepG2 cells - 32 hour (AID 1224877). Further: nearly all actives have a fitted effect of over 55% in size. In short, it runs like this:
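qHTS, HepG2, 600 cells/well, RealTime-Glo (NanoLuc + prosubstrate) added with cells; 5 h preincubation; DMSO compound addition; 37 C; luminescence at 0/8/16/24/32/40 h.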

The nature of assay [5]: A CellTox Green Cytotoxicity Assay to monitor cytotoxicity in HepG2 cells - 24 hour (AID 1224878). Further: nearly all actives have a fitted effect of over 45% in size. In short, it runs like this:
as §3

Assay [6] is described as follows: A CellTox Green Cytotoxicity Assay to monitor cytotoxicity in HepG2 cells - 40 hour (AID 1224879). Further: nearly all actives have a fitted effect of over 40% in size. In outline: as §3
Assay [7] can be described thus: qHTS RealTime-Glo MT Cell Viability Assay in HEK293 cells - 0 hour (AID 1224880). Further: nearly all actives have a fitted effect of over 45% in size. In short, it runs like this: as §1
Assay [8] in a line: A CellTox Green Cytotoxicity Assay to monitor cytotoxicity in HEK293 cells - 32 hour (AID 1224881). Further: nearly all actives have a fitted effect of over 40% in size. In short, it runs like this: as §2
Assay [9] can be described thus: A CellTox Green Cytotoxicity Assay to monitor cytotoxicity in HepG2 cells - 0 hour (AID 1224882). Further: nearly all actives have a fitted effect of over 35% in size. In outline: as §3

Several values for one entry are separate records, joined by “and”; a condition that tells them apart may be missing. Identical values can stand only once. Inconclusive results are not listed. Some compounds were tested as several samples or in several runs, with calls that do not always agree. Activity calls are given as the source filed them. The call rests on the fitted dose curve; in most records, active means well fitted curve in the direction sought with a large enough effect in the repeat runs; inconclusive means weak or mixed curves; inactive means no such curve, though single readings can be large; an effect the other way counts as inactive or inconclusive.
On the % scale 0 is the no-effect control and ±100 the full control effect; potency means the concentration at half of the fitted maximal effect.

For the compound `O`, the max response in assay [1] was 0.569% (inactive) and 9.85% (inactive). For the same compound, the Potency result in [2], in assay [3], in assay [4], in assay [5], in [6] and in [7] was “inactive” throughout. In addition, the Potency result in [8] and in assay [9] was “inactive” throughout.

For the compound `CC1COc2c(N3CCN(C)CC3)c(F)cc3c(=O)c(C(=O)O)cn1c23` (centres undefined), the Potency result in [2], in assay [5], in assay [6], in [8] and in assay [9] was “inactive” each time.

As to `Cc1ccnc2c1NC(=O)c1cccnc1N2C1CC1`, the max response in assay [1] was -13.4% (inactive) and -3.25% (inactive). The Potency result in assay [2], in assay [4], in assay [5], in [6], in assay [7] and in assay [8] was “inactive” throughout. The Potency entry in assay [9] is “inactive”.

Turning to `Nc1ccc2cc3ccccc3cc2c1`, the max response in assay [1] was -15.8% (inactive) and 6.47% (inactive). Further, the Potency result in assay [2], in assay [4], in assay [5], in assay [6], in assay [7] and in assay [8] was “inactive” each time. For the same compound, in assay [9], the Potency result was “inactive”.

Turning to `CC(C)C(=O)c1c(C(C)C)nn2ccccc12`, the max response in assay [1] was -0.81% (inactive). For the same compound, the Potency result in assay [2], in assay [3], in assay [4], in assay [5], in [6] and in [7] was “inactive” in each case. Moreover, the Potency entry in assay [8] and in assay [9] was “inactive” each time.

As for `CC(=O)C1=C(C)[C@@H]2C[C@@]3(C1)[C@H](C)CC[C@H]3C2(C)C`, the max response in [1] is -1.5% (inactive) and -2.44% (inactive). In addition, the Potency entry in assay [2], in assay [3], in assay [4], in [5], in [7] and in [9] was “inactive” throughout. The Potency in [8] was 36.2 µM (active) and inactive.

As for `BrC1CCC(Br)C(Br)CCC(Br)C(Br)CCC1Br` (centres undefined), the max response in [1] is -14.3% (inactive). For the same compound, the Potency result in assay [2], in assay [3], in assay [5], in [6], in [7] and in assay [8] was “inactive” throughout.

On to `CC(=O)O[C@]1(C(C)=O)CC[C@H]2[C@@H]3C[C@H](C)C4=CC(=O)CC[C@]4(C)[C@H]3CC[C@@]21C`, for which the Potency was 19.5 µM (active) and 9.52 µM (active) in assay [1]; 691 nM (active) and 756 nM (active) in assay [7]; “inactive and 37.9 nM (active)” in assay [9]. In addition, the Potency entry in assay [2], in assay [3], in [4], in [5], in assay [6] and in [8] was “inactive” each time.

Consider `CCN(CC)C(=S)SSC(=S)N(CC)CC`, for which the Potency was 174 nM (active) and 656 nM (active) and 13.4 µM (active) in assay [1]; 89.1 nM (active) in assay [4]; 158 nM (active) and 95.2 nM (active) in [5]; 100 nM (active) in assay [6]; 141 nM (active) and inactive in assay [8]. The Potency entry in assay [7] is “inactive”.

Turning to `CC(C)(C)NCC(O)c1cc(O)cc(O)c1` (centres undefined), the max response in assay [1] is 4.94% (inactive). The Potency entry in assay [2], in assay [3], in [4], in assay [5], in assay [6] and in assay [7] was “inactive” throughout. In addition, the Potency entry in assay [8] and in assay [9] was “inactive” each time.

Regarding `Cc1scc2c1N(C(=O)CN1CCN(C)CC1)c1ccccc1NC2=O`, the max response in assay [1] was 1.2% (inactive). In addition, the Potency result in [2], in assay [3], in assay [4], in [5], in [6] and in [7] was “inactive” throughout. Further, the Potency entry in assay [8] and in [9] was “inactive” each time.

On to `CC(=O)OCCOCCOCCOC(C)=O`, for which the max response in assay [1] was 7.9% (inactive) and 19.2% (inactive). Besides, the Potency entry in assay [2], in [4], in assay [5], in assay [6], in assay [7] and in assay [8] was “inactive” throughout. The Potency entry in assay [9] is “inactive”.

As for `CC[C@@H](N)CO`, in [1], the max response was -8.2% (inactive). In addition, the Potency entry in assay [2], in assay [4], in assay [5], in assay [6], in assay [7] and in assay [8] was “inactive” in each case.

In the case of `CN(C)c1ccc(C(=C2C=CC(=[N+](C)C)C=C2)c2ccccc2)cc1`, the Potency in assay [1] is 1.34 µM (active) [middle of 4 runs]; in assay [2] it was 19.5 µM (active) [middle of 4 runs]; in assay [3], 9.77 µM (active) and 9.52 µM (active) and 7.56 µM (active); in assay [4] it was 7.56 µM (active) [middle of 4 runs]; in [5], 6.74 µM (active) [middle of 4 runs]; in assay [8], 15.1 µM (active) [middle of 4 runs]. Further, the Potency result in assay [7] is “inactive”.
